From PubChem BioAssay (NCI) come the findings set out here.

Some test systems named below: EKVX NSCLC; SN12C renal; UO-31 renal; TK-10 renal; ACHN renal; CAKI-1 renal; A498 renal; CCRF-CEM leukemia; MOLT-4 leukemia; SR leukemia.
Holding throughout (experiment): NCI-60 one-dose screen, 48 h (100 = growth as untreated, 0 = no growth, -100 = all killed)
Holding throughout (conditions): 10 µM unless noted

The panel holds about 83,000 compounds, 20% with a hit somewhere; the sample as a whole holds those more often.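 Results are percent growth after 48 hours of single-concentration exposure. 100 means growth as in untreated cells, lower positive values show inhibition; negative values down to -100 show cell death.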 Unmarked numbers belong to inactive results. Active and inactive are the calls of the source. The calls were made as follows: active = growth percent below 10; inactive = the rest.

For the molecule `O=C1CC(C(F)(F)F)=NN1C(=O)c1nn(-c2ccc(Cl)cc2)cc1O`, the growth in the assay with EKVX NSCLC is 79.5%; with SN12C renal, 80.3%; in the assay with UO-31 renal, 67.3%; with TK-10 renal, 122%; with ACHN renal, 79.3%; in the assay on CAKI-1 renal, 52.8%. Moreover, the growth is 77.8% with A498 renal, 53.1% with CCRF-CEM leukemia, 80.4% in the assay with MOLT-4 leukemia and -0.46% (active) with SR leukemia.

With `COc1ccc(/C=N/NC(=O)c2ccc(S(C)(=O)=O)cc2)cc1OC`, the growth with EKVX NSCLC is 103%; with SN12C renal, 98.3%; with UO-31 renal it was 90.8%; in the assay with TK-10 renal, 96.9%; with ACHN renal, 102%; with CAKI-1 renal, 89%. Also, the growth in the assay on A498 renal is 94.6%; with CCRF-CEM leukemia it was 103%; with MOLT-4 leukemia it was 65.9%; with SR leukemia it was 92.5%.

As to `CO[C@H]1/C=C/O[C@@]2(C)Oc3c(C)c(O)c4c(O)c(c(/C=N/N5CCN(C)CC5)c(O)c4c3C2=O)NC(=O)/C(C)=C\C=C\C(C)[C@H](O)[C@@H](C)[C@@H](O)[C@@H](C)[C@@H](OC(C)=O)[C@@H]1C` (some centres not stated), the growth in the assay on EKVX NSCLC was 91.7%; with SN12C renal, 105%; in the assay with UO-31 renal, 88%; in the assay on TK-10 renal, 98.6%; with ACHN renal, 82.1%; in the assay with CAKI-1 renal, 90.4%. The growth in the assay with A498 renal was 103%; in the assay on CCRF-CEM leukemia it was 101%; with MOLT-4 leukemia, 102%; in the assay with SR leukemia it was 105%.

Take `CC(C)c1ccc(C(=O)Nc2sc3c(CN(C)C)c(O)ccc3c2C(N)=O)cc1`: the growth was 86.7% in the assay with EKVX NSCLC; 55.9% in the assay with SN12C renal; 34.1% in the assay with UO-31 renal; 97.4% in the assay with TK-10 renal; 61.3% in the assay with ACHN renal; 79.6% in the assay with CAKI-1 renal. The growth with A498 renal is 82.5%; in the assay on CCRF-CEM leukemia, -17.9% (active); in the assay with MOLT-4 leukemia, 15.2%; with SR leukemia, -2.24% (active).

On to `COc1ccc2nc(NC(=O)c3cc(-c4ccc(F)cc4)n4nc(-c5ccccc5)cc4n3)sc2c1`, for which the growth in the assay on EKVX NSCLC was 79.5%; in the assay with SN12C renal, 88.6%; with UO-31 renal, 73.6%; in the assay on TK-10 renal, 134%; in the assay on ACHN renal, 67.5%; in the assay with CAKI-1 renal it was 77.5%. Further, the growth was 83.4% in the assay with A498 renal, 64.1% with CCRF-CEM leukemia, 96.1% with MOLT-4 leukemia and 77.5% in the assay with SR leukemia.

Turning to `Cc1cc(N2CCOCC2)nc(N2CCOCC2)n1`, the growth in the assay with EKVX NSCLC was 95.7%; with SN12C renal it was 95.5%; in the assay with UO-31 renal, -1.48% (active); with TK-10 renal it was 92.2%; in the assay with ACHN renal, 108%; in the assay with CAKI-1 renal, 96.7%. Also, the growth with A498 renal was 100%; in the assay with CCRF-CEM leukemia it was 95.3%; in the assay with MOLT-4 leukemia, 104%; in the assay with SR leukemia, 105%.

Take `CCN(CC)c1ccc(CN(CC(=O)c2ccc(Cl)c(Cl)c2)Cc2ccccc2)cc1`: the growth in the assay with EKVX NSCLC was 108%; in the assay on SN12C renal, 101%; with UO-31 renal, 81.9%; in the assay with TK-10 renal, 117%; in the assay with ACHN renal, 107%; in the assay with CAKI-1 renal it was 92.3%. Further, the growth in the assay with A498 renal was 92.1%; in the assay with CCRF-CEM leukemia, 97.8%; in the assay on MOLT-4 leukemia it was 98%; in the assay with SR leukemia, 88.3%.

On to `Cc1cc(NC(=O)c2ccc(N)cc2)ccc1N=Nc1ccc2c(O)c(N=Nc3ccc(Cl)c(S(=O)(=O)O)c3)c(S(=O)(=O)O)cc2c1`, for which the growth was 106% with EKVX NSCLC; 102% with SN12C renal; 79.5% in the assay with UO-31 renal; 73% in the assay with TK-10 renal; 71.5% in the assay with ACHN renal; 87.1% with CAKI-1 renal. Moreover, the growth in the assay with A498 renal was 88.9%; with CCRF-CEM leukemia, 55.7%; with MOLT-4 leukemia, 99.3%; with SR leukemia, 66.5%.

As to `O=C1C2C3C=CC(O3)C2C(=O)N1Nc1ccccc1` (configuration not stated), the growth was 101% with EKVX NSCLC; 107% with SN12C renal; 101% in the assay on UO-31 renal; 103% with TK-10 renal; 103% with ACHN renal; 93.5% in the assay with CAKI-1 renal. The growth in the assay with A498 renal was 68.1%; in the assay with CCRF-CEM leukemia, 96.1%; with SR leukemia it was 126%.

Turning to `Cc1ccc(C(=O)Nc2ccc(Cl)cc2C(=O)NCc2ccccc2)cc1`, the growth was 80.3% with EKVX NSCLC; 97.7% in the assay on SN12C renal; 76.5% with UO-31 renal; 105% in the assay on TK-10 renal; 86.4% in the assay with ACHN renal; 77.7% with CAKI-1 renal. The growth is 79.2% in the assay with A498 renal, 73.9% in the assay on CCRF-CEM leukemia, 51.4% with MOLT-4 leukemia and 37.1% in the assay with SR leukemia.

As for `C=C1CC[C@@H]2[C@](C)(COC(C)=O)[C@H](OC(C)=O)CC[C@@]2(C)[C@@H]1CC(Nc1ccc(S(=O)(=O)Nc2cc(C)on2)cc1)C1=CCOC1=O` (some centres not stated), the growth was 81.9% with EKVX NSCLC; 31.8% in the assay on SN12C renal; 56.9% with UO-31 renal; 58.4% in the assay with TK-10 renal; 19.5% in the assay with ACHN renal; 44% in the assay on CAKI-1 renal. For the same molecule, the growth was 98.6% with A498 renal, -19.1% (active) with CCRF-CEM leukemia and 1.4% (active) in the assay on SR leukemia.

`COc1cccc(/C=C2\COc3ccc(O)c(O)c3C2=O)c1OC`: the growth with EKVX NSCLC was 70.4%; in the assay on SN12C renal, -62.7% (active); with UO-31 renal, -94.7% (active); in the assay on TK-10 renal it was 11.7%; with ACHN renal, -60.1% (active); in the assay with CAKI-1 renal it was 22.6%. Besides, the growth is 80.3% in the assay on A498 renal, 3.28% (active) in the assay on CCRF-CEM leukemia and -8.94% (active) in the assay on SR leukemia.

With `COc1cc(OC)c2cc(C(=O)O)c(=O)oc2c1`, the growth is 98.2% in the assay with EKVX NSCLC; 108% with SN12C renal; 80.7% in the assay on UO-31 renal; 90.6% in the assay on TK-10 renal; 107% in the assay with ACHN renal; 85.9% in the assay with CAKI-1 renal. The growth with A498 renal was 102%; in the assay on CCRF-CEM leukemia it was 113%; with MOLT-4 leukemia, 74.9%; in the assay with SR leukemia it was 115%.

`NC(N)=N/N=C(/c1ccccc1)c1ccc(Cl)cc1`: the growth in the assay with EKVX NSCLC is 60.6%; in the assay on SN12C renal, 68.9%; in the assay on UO-31 renal, 95.4%; in the assay on TK-10 renal, 94.1%; in the assay with ACHN renal, 104%; with CAKI-1 renal, -17.2% (active). In addition, the growth with A498 renal was 56.5%; in the assay on CCRF-CEM leukemia, 125%; in the assay on MOLT-4 leukemia it was 125%; with SR leukemia, 50.3%.
